{"source": "PubChem BioAssay (NCATS)", "test_in_all_cases": "qHTS profiling for inhibitors of Plasmodium falciparum proliferation (AID 504749); also: nearly all actives have a fitted effect of over 60% in size", "conditions_in_all_cases": "P. falciparum in erythrocytes, SYBR Green DNA, 72 h; series mostly up to 28.7 µM", "key": {"CP185": {"system": "CP185", "summary_of_the_method": "(§1)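 Parasite proliferation within erythrocytes, 72 h exposure. Endpoint: SYBR Green I fluorescence after overnight lysis at room temperature. Controls: 0.29 uM artemisinin, DMSO.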"}, "CP191": {"system": "CP191", "summary_of_the_method": "as §1"}, "CP192": {"system": "CP192", "summary_of_the_method": "as §1"}, "AS120": {"system": "AS120", "summary_of_the_method": "as §1"}, "ATS189": {"system": "ATS189", "summary_of_the_method": "as §1"}, "C2A": {"system": "C2A", "summary_of_the_method": "as §1"}, "CP194": {"system": "CP194", "summary_of_the_method": "as §1"}, "CP201": {"system": "CP201", "summary_of_the_method": "as §1"}, "CP203": {"system": "CP203", "summary_of_the_method": "as §1"}, "ATS95": {"system": "ATS95", "summary_of_the_method": "as §1"}}, "note": "Records with an inconclusive call do not appear. Entries that show only a call come without a potency. Activity calls are given as the source filed them. Calls follow the shape of the dose curve; as a rule, active = well fitted inhibition curve with a large enough effect; inconclusive = small, poorly fitted or top-dose-only effect; inactive = flat fitted curve, though single readings scatter. Potency is read from the fitted curve at half-maximal effect."}
{"smiles": "CN1CCC[C@@H]1Cc1c[nH]c2ccc(CCS(=O)(=O)c3ccccc3)cc12", "values": [{"measurement": "Potency", "setting": "CP185", "value": "inactive"}, {"measurement": "Potency", "setting": "CP191", "value": "5.01 µM (active)"}, {"measurement": "Potency", "setting": "CP192", "value": "inactive"}]}
{"smiles": "CCCCOc1cc(C(=O)OCCN(CC)CC)ccc1N", "values": [{"measurement": "Potency", "setting": "AS120", "value": "inactive"}, {"measurement": "Potency", "setting": "ATS189", "value": "inactive"}, {"measurement": "Potency", "setting": "C2A", "value": "inactive"}, {"measurement": "Potency", "setting": "CP185", "value": "inactive"}, {"measurement": "Potency", "setting": "CP191", "value": "inactive"}, {"measurement": "Potency", "setting": "CP192", "value": "inactive"}, {"measurement": "Potency", "setting": "CP194", "value": "inactive"}, {"measurement": "Potency", "setting": "CP201", "value": "inactive"}, {"measurement": "Potency", "setting": "CP203", "value": "inactive"}]}
{"smiles": "CN(C)CCN(Cc1ccccc1)c1ccccn1", "values": [{"measurement": "Potency", "setting": "C2A", "value": "inactive"}, {"measurement": "Potency", "setting": "CP185", "value": "inactive"}, {"measurement": "Potency", "setting": "CP191", "value": "inactive"}, {"measurement": "Potency", "setting": "CP192", "value": "inactive"}, {"measurement": "Potency", "setting": "CP194", "value": "inactive"}, {"measurement": "Potency", "setting": "CP201", "value": "inactive"}]}
{"smiles": "CCCCN1CCCC[C@H]1C(=O)Nc1c(C)cccc1C", "values": [{"measurement": "Potency", "setting": "AS120", "value": "inactive"}, {"measurement": "Potency", "setting": "C2A", "value": "inactive"}, {"measurement": "Potency", "setting": "CP185", "value": "inactive"}, {"measurement": "Potency", "setting": "CP191", "value": "inactive"}, {"measurement": "Potency", "setting": "CP192", "value": "inactive"}, {"measurement": "Potency", "setting": "CP201", "value": "inactive"}]}
{"smiles": "NC(=O)N/N=C/c1ccc([N+](=O)[O-])o1", "values": [{"measurement": "Potency", "setting": "CP192", "value": "inactive"}]}
{"smiles": "c1ccc(CN(CC2=NCCN2)c2ccccc2)cc1", "values": [{"measurement": "Potency", "setting": "CP191", "value": "inactive"}, {"measurement": "Potency", "setting": "CP192", "value": "inactive"}, {"measurement": "Potency", "setting": "CP201", "value": "inactive"}]}
{"smiles": "OCCN1CCN(CCCN2c3ccccc3Sc3ccc(Cl)cc32)CC1", "values": [{"measurement": "Potency", "setting": "AS120", "value": "3.98 µM (active)"}, {"measurement": "Potency", "setting": "C2A", "value": "inactive"}, {"measurement": "Potency", "setting": "CP191", "value": "3.16 µM (active)"}, {"measurement": "Potency", "setting": "CP192", "value": "inactive"}]}
{"smiles": "CC(C)(C)C(=O)C(Oc1ccc(Cl)cc1)n1ccnc1", "note": "(stereo unspecified)", "values": [{"measurement": "Potency", "setting": "AS120", "value": "10 µM (active)"}, {"measurement": "Potency", "setting": "ATS189", "value": "8.91 µM (active)"}, {"measurement": "Potency", "setting": "CP185", "value": "inactive"}, {"measurement": "Potency", "setting": "CP203", "value": "13.5 µM (active)"}]}
{"smiles": "CSc1ccc2c(c1)N(CCC1CCCCN1C)c1ccccc1S2", "note": "(stereo unspecified)", "values": [{"measurement": "Potency", "setting": "AS120", "value": "11.2 µM (active)"}, {"measurement": "Potency", "setting": "CP201", "value": "inactive"}]}
{"smiles": "CC(CN1c2ccccc2Sc2ccccc21)N(C)C", "note": "(stereo unspecified)", "values": [{"measurement": "Potency", "setting": "ATS189", "value": "inactive"}, {"measurement": "Potency", "setting": "C2A", "value": "inactive"}, {"measurement": "Potency", "setting": "CP185", "value": "inactive"}, {"measurement": "Potency", "setting": "CP191", "value": "inactive"}, {"measurement": "Potency", "setting": "CP192", "value": "inactive"}, {"measurement": "Potency", "setting": "CP194", "value": "inactive"}, {"measurement": "Potency", "setting": "CP201", "value": "inactive"}]}
{"smiles": "Cc1cc(N)c2ccccc2[n+]1CCCCCCCCCC[n+]1c(C)cc(N)c2ccccc21", "values": [{"measurement": "Potency", "setting": "AS120", "value": "7.94 µM (active)"}, {"measurement": "Potency", "setting": "ATS189", "value": "0.316 µM (active)"}, {"measurement": "Potency", "setting": "C2A", "value": "0.282 µM (active)"}, {"measurement": "Potency", "setting": "CP185", "value": "0.316 µM (active)"}, {"measurement": "Potency", "setting": "CP191", "value": "0.0501 µM (active)"}, {"measurement": "Potency", "setting": "CP194", "value": "0.361 µM (active)"}, {"measurement": "Potency", "setting": "CP201", "value": "0.642 µM (active)"}]}
{"smiles": "CC(C(O)c1ccc(O)cc1)N1CCC(Cc2ccccc2)CC1", "note": "(stereo unspecified)", "values": [{"measurement": "Potency", "setting": "AS120", "value": "8.91 µM (active)"}, {"measurement": "Potency", "setting": "ATS189", "value": "11.2 µM (active)"}, {"measurement": "Potency", "setting": "C2A", "value": "10 µM (active)"}, {"measurement": "Potency", "setting": "CP185", "value": "8.91 µM (active)"}, {"measurement": "Potency", "setting": "CP191", "value": "7.94 µM (active)"}, {"measurement": "Potency", "setting": "CP194", "value": "15.1 µM (active)"}, {"measurement": "Potency", "setting": "CP203", "value": "12 µM (active)"}]}
{"smiles": "C[C@]12C[C@H](O)[C@H]3[C@@H](CCC4=CC(=O)CC[C@@]43C)[C@@H]1CC[C@@H]2C(=O)CO", "values": [{"measurement": "Potency", "setting": "CP192", "value": "inactive"}, {"measurement": "Potency", "setting": "CP194", "value": "inactive"}, {"measurement": "Potency", "setting": "CP201", "value": "inactive"}, {"measurement": "Potency", "setting": "CP203", "value": "inactive"}]}
{"smiles": "O=C1NS(=O)(=O)c2ccccc21", "values": [{"measurement": "Potency", "setting": "AS120", "value": "inactive"}, {"measurement": "Potency", "setting": "ATS189", "value": "inactive"}, {"measurement": "Potency", "setting": "C2A", "value": "inactive"}, {"measurement": "Potency", "setting": "CP185", "value": "inactive"}, {"measurement": "Potency", "setting": "CP191", "value": "inactive"}, {"measurement": "Potency", "setting": "CP192", "value": "inactive"}, {"measurement": "Potency", "setting": "CP194", "value": "inactive"}, {"measurement": "Potency", "setting": "CP201", "value": "inactive"}, {"measurement": "Potency", "setting": "CP203", "value": "inactive"}]}
{"smiles": "CN1CCN(C2Cc3ccccc3Sc3ccc(Cl)cc32)CC1", "note": "(stereo unspecified)", "values": [{"measurement": "Potency", "setting": "ATS189", "value": "inactive"}, {"measurement": "Potency", "setting": "ATS95", "value": "inactive"}, {"measurement": "Potency", "setting": "C2A", "value": "inactive"}, {"measurement": "Potency", "setting": "CP185", "value": "inactive"}, {"measurement": "Potency", "setting": "CP191", "value": "inactive"}, {"measurement": "Potency", "setting": "CP192", "value": "inactive"}, {"measurement": "Potency", "setting": "CP201", "value": "inactive"}]}
{"smiles": "CN(C)CCCN1c2ccccc2Sc2ccc(Cl)cc21", "values": [{"measurement": "Potency", "setting": "ATS95", "value": "11.2 µM (active)"}, {"measurement": "Potency", "setting": "CP201", "value": "inactive"}]}
{"smiles": "Cc1cc2c(cc1S(N)(=O)=O)S(=O)(=O)CCC2", "values": [{"measurement": "Potency", "setting": "AS120", "value": "inactive"}, {"measurement": "Potency", "setting": "ATS189", "value": "inactive"}, {"measurement": "Potency", "setting": "C2A", "value": "inactive"}, {"measurement": "Potency", "setting": "CP185", "value": "inactive"}, {"measurement": "Potency", "setting": "CP191", "value": "inactive"}, {"measurement": "Potency", "setting": "CP192", "value": "inactive"}, {"measurement": "Potency", "setting": "CP194", "value": "inactive"}, {"measurement": "Potency", "setting": "CP201", "value": "inactive"}, {"measurement": "Potency", "setting": "CP203", "value": "inactive"}]}
{"smiles": "CNCCCC1c2ccccc2C=Cc2ccccc21", "values": [{"measurement": "Potency", "setting": "AS120", "value": "inactive"}, {"measurement": "Potency", "setting": "ATS189", "value": "inactive"}, {"measurement": "Potency", "setting": "C2A", "value": "inactive"}, {"measurement": "Potency", "setting": "CP185", "value": "inactive"}, {"measurement": "Potency", "setting": "CP192", "value": "inactive"}, {"measurement": "Potency", "setting": "CP201", "value": "inactive"}]}
{"smiles": "CSc1ccc2c(c1)C(N1CCN(C)CC1)Cc1ccccc1S2", "note": "(stereo unspecified)", "values": [{"measurement": "Potency", "setting": "CP192", "value": "inactive"}, {"measurement": "Potency", "setting": "CP201", "value": "inactive"}]}
{"smiles": "CCCc1c(OCCCCc2nn[nH]n2)ccc(C(C)=O)c1O", "values": [{"measurement": "Potency", "setting": "AS120", "value": "inactive"}, {"measurement": "Potency", "setting": "ATS95", "value": "inactive"}, {"measurement": "Potency", "setting": "C2A", "value": "inactive"}, {"measurement": "Potency", "setting": "CP185", "value": "inactive"}, {"measurement": "Potency", "setting": "CP192", "value": "inactive"}, {"measurement": "Potency", "setting": "CP194", "value": "inactive"}, {"measurement": "Potency", "setting": "CP201", "value": "inactive"}, {"measurement": "Potency", "setting": "CP203", "value": "inactive"}]}
